{
  "source": "PubChem BioAssay (NCI)",
  "note": "This is part of a sample that, as a whole, favours compounds with a hit. Of some 83,000 tested, about 20% had one in any assay.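 For each line, cells grew in 96-well plates with the test compound present at a single concentration for 48 hours.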 A number with no mark means an inactive call. Activity calls are given as the source filed them. How the source made its calls: active means growth percent below 10; inactive means the rest.",
  "data": [
    {"tested_on": "MDA-MB-468 breast", "assay": "NCI-60 one-dose screen, 48 h (100 = growth as untreated, 0 = no growth, -100 = all killed)", "conditions": "10 µM unless noted", "values": [
      {"molecule": "Cc1c(Cl)cccc1NC(=O)c1sc2nc3c(cc2c1N)CCCCCC3", "growth": "26.5%"},
      {"molecule": "COc1ccc(-c2cc(C(=O)Nc3ccc(C)cc3)nc3[nH]c(=O)sc23)cc1", "growth": "66.6%"},
      {"molecule": "CCCC(C(=O)OCC)C(C)OC(=O)OCC", "note": "(stereo not given)", "growth": "101%"},
      {"molecule": "COc1cc(C2C3=C(COC3=O)N(CCO)c3cc4c(cc32)OCCO4)cc(OC)c1OC", "note": "(stereo not given)", "growth": "-64.5% (active)"},
      {"molecule": "CC1(C)CCC(C)(C)NC(=S)N1", "growth": "103%"},
      {"molecule": "COc1cc2nc(-c3ccc(C(F)(F)F)cc3)cc(OCCN3CCC(O)CC3)c2cc1OC", "growth": "81.1%"},
      {"molecule": "O=[N+]([O-])c1ccc(C2CC(c3ccccc3)=Nc3ccccc3S2)cc1", "note": "(stereo not given)", "growth": "77.7%"},
      {"molecule": "COc1ccc(-c2ccc(-c3ccc(-c4ccc(C(=N)N)cc4)s3)s2)cc1OC", "growth": "-71.4% (active)"},
      {"molecule": "COc1ccc2nc3cc(Cl)ccc3c(N3CCN(c4nccc(Nc5ccc(Cl)cc5)n4)CC3)c2c1", "growth": "82.8%"},
      {"molecule": "CN(C)c1ccc2c(c1)/C(=N/O)c1ccccc1-2", "growth": "76.9%"},
      {"molecule": "NS(=O)(=O)c1ccc(-n2ncc3c(=O)[nH]c(CN4CCN(c5cc6c(cc5F)c(=O)c(C(=O)O)cn6C5CC5)CC4)nc32)cc1", "growth": "95.4%"},
      {"molecule": "Oc1[nH]c2ccccc2c1N=Nc1nnc2n1N=C(c1ccccc1)CS2", "growth": "104%"},
      {"molecule": "COc1cc2ncnc(Nc3cccc(Cl)c3F)c2cc1OC(=O)N1CCN(C)C[C@H]1C", "growth": "-10.7% (active)"},
      {"molecule": "CCOc1cc(Br)c(C(C)NC(=O)c2cccc(OC)c2)cc1OCC", "note": "(stereo not given)", "growth": "52.6%"},
      {"molecule": "COc1ccc(/C=N/NC(=O)c2c(N)nn(C)c2Nc2ccccc2)cc1", "growth": "-1.26% (active)"}
    ]}
  ]
}
